Rows were chosen to be rich in hits. Some 3% of all compounds tested hit in one or more screens of this group.
Mtb BioA inh: inhibitors of Mycobacterium tuberculosis BioA enzyme | AID 602481 | inhibition, % at 9.99 µM | 360,000 tested, 0.096% active | purified M. tuberculosis BioA enzyme, plate reader; in the data active = inhibition above about 40%
BH1578 lux ind: quorum light induction in luxS cqsA deficient V. cholerae | V. cholerae BH1578 lux reporter, luminescence, 6 h | activation, % at 18.7 µM | 350,000 tested, 0.16% active; in the data active = activation mostly above about 9.7%, no sharp cut-off
Mtb FBA inh: inhibitors of M. tuberculosis fructose-bisphosphate aldolase; purified M. tuberculosis FBA, fluorescence read-out; inhibition, % at 1 µM; 360,000 tested, 2.3% active; AID 588726;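 note: 0% = vehicle and 100% = reference inhibitor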
Target sequence (P9WQA3 whole entry, looked up): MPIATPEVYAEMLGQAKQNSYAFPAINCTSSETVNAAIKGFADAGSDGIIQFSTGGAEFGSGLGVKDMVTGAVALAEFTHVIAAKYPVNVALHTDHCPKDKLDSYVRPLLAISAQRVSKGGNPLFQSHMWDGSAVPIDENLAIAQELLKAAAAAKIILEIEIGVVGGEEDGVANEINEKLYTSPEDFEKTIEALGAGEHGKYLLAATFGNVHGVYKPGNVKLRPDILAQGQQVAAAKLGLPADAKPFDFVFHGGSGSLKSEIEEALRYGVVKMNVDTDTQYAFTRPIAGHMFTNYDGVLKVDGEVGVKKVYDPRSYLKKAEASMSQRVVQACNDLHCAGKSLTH
GDH-TPI counter-1: GDH-TPI coupled enzyme inhibition counter-screen | inhibition, % at 4.8 µM | AID 588335 | GDH-TPI coupled enzyme counterscreen, NADH absorbance | 360,000 tested, 1.2% active; in the data active = inhibition above about 30%;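 note: 0% = DMSO wells and 100% = wells lacking the enzyme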
Mtb FBA confirm: confirmation of M. tuberculosis fructose-bisphosphate aldolase inhibitors; shares compounds with Mtb FBA inh; purified M. tuberculosis FBA, fluorescence read-out; inhibition, % at 1 µM; 5,600 tested, 78% active;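 note: 0% = vehicle wells and 100% = reference inhibitor wells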
GDH-TPI counter-2: counter-screen for M. tuberculosis FBA inhibitors: GDH-TPI coupled enzyme inhibition; shares compounds with Mtb FBA inh; GDH-TPI coupled enzyme counterscreen, fluorescence; inhibition, % at 1 µM; 5,600 tested, 81% active; in the data active = inhibition above about 10%
Starred values were filed as active, the others as inactive; i = inactive; x = no result shown; + = active, no number. Cut-off read from the data, not from the text of the source, unless noted: active = inhibition above about 27%; inactive = the rest.

SMILES | Mtb BioA inh | BH1578 lux ind | Mtb FBA inh | GDH-TPI counter-1 | Mtb FBA confirm | GDH-TPI counter-2
O=[N+]([O-])c1ccc(Nc2nc(Cl)nc(NCCO)n2)cc1 | x | i | 6 | 23 | x | x
CCc1ccc(-c2nc3ccc(Br)cc3c(C(=O)O)c2C)s1 | x | -1 | 38* | 18 | 60* | 45*
CCC(C)C(=O)Nc1nnc(-c2cccs2)s1 (stereo unspecified) | -1 | i | 32* | 10 | 51* | 47*
CCCC(=O)Nc1ccc2c(c1)C(=O)N(C)C[C@H](OC)[C@H](C)CN(C(=O)C1CCCC1)[C@@H](C)CO2 | 0 | x | x | x | x | x
CCC(=O)N[C@@H]1CC[C@@H](CC(=O)NCC2CCCCC2)O[C@H]1CO | -2 | x | x | x | x | x
NC(=O)NOCc1ncc(C(F)(F)F)cc1Cl | -2 | i | 2 | -6 | x | x
CC1CCN(C(=O)CSc2nnc(Cc3ccccc3)o2)CC1 | 0 | 0 | -2 | 1 | x | x
COc1ccc(-c2cc3ccccc3n2CC(O)CN2CCN(CCO)CC2)cc1 (stereo unspecified) | 0 | -1 | 33* | 3 | -7 | -5
Cn1c2ccccc2c(=O)c2ccc(C#Cc3ccc(N)cc3)cc21 | -1 | -1 | 12 | 27 | x | x
COCc1cc(=O)n2[nH]c(-c3ccco3)cc2n1 | -1 | i | 34* | 6 | 10 | 4
COC(=O)CN(c1ccccn1)S(=O)(=O)c1ccccc1 | 0 | i | 37* | 17 | 115* | 100*
O=c1[nH]c2cc3c(cc2cc1CN(CCc1ccccc1)Cc1nnnn1CC1CCCO1)OCO3 (stereo unspecified) | -2 | -1 | 30* | 26 | 12 | 17*
CCCCc1cc(=O)oc2cc(C)cc(OCC(=O)NCCN3CCOCC3)c12 | 0 | i | 51* | 15 | + | 170*
Cn1nnc2c(NCc3ccco3)nccc21 | 2 | 1 | 64* | -3 | 53* | 43*
CCN(C(=O)COc1ccc2ccc(=O)oc2c1)C1CCCCC1 | 18 | i | 35* | 8 | 72* | 51*
Cc1noc(C)c1S(=O)(=O)Nc1ccc2c(c1)CC(=O)N([C@@H](C)CO)C[C@@H](C)[C@@H](CN(C)S(=O)(=O)c1cccs1)O2 | 5 | x | x | x | x | x
CCCc1cc(=O)oc2cc(C)cc(OC(C)C(=O)NCc3ccncc3)c12 (stereo unspecified) | 3 | 0 | 58* | 5 | + | +
COc1ccc(/C=C2\CCn3c2nc2ccccc2c3=O)cc1OC | -2 | 1 | -1 | 9 | x | x
Cc1cc(=O)oc2c(N)nccc12 | x | x | 22 | x | x | x
Cc1c(O[C@@H]2O[C@H](CO)[C@@H](O)[C@H](O)[C@H]2O)ccc2c1oc(=O)c1ccccc12 | -1 | 0 | 88* | 14 | 62* | 52*
CCOc1cc2c(C#N)c(N3CCNCC3)nc(N)c2c(N)n1 | 3 | i | 40* | 10 | 151* | 125*
COCCn1nnnc1CN(Cc1cc2cc(OC)c(OC)cc2[nH]c1=O)C1CCCC1 | x | -12 | 39* | 4 | 73* | 70*
C[C@H](CO)N1C[C@H](C)[C@H](CN(C)S(=O)(=O)c2ccccc2)Oc2c(NC(=O)Nc3ccc(F)cc3)cccc2C1=O | -1 | x | x | x | x | x
CCCC(=O)Nc1ccc2c(c1)C(=O)N(C)C[C@H](OC)[C@H](C)CN(C(=O)c1ccncc1)[C@H](C)CO2 | 0 | x | x | x | x | x
CCC(=O)N[C@H]1CC[C@H](CCNC(=O)Nc2ccc(F)cc2)O[C@H]1CO | 0 | x | x | x | x | x
SMILES | Mtb BioA inh | BH1578 lux ind | Mtb FBA inh | GDH-TPI counter-1 | Mtb FBA confirm | GDH-TPI counter-2
Cc1c(Br)c(=O)oc2c(Br)c(O)ccc12 | x | 0 | 36* | -6 | 43* | 28*
COCc1cc(C)nc(NCCc2ccccc2)c1C#N | 2 | i | 72* | 6 | + | 182*
COc1ccc(CNc2ncnc3c2[nH]c2ccccc23)cc1 | 11 | -1 | 17 | 10 | x | x
CCNC(=O)Nc1ccc2c(c1)C(=O)N(C)[C@@H]1CC[C@H](CC(=O)N[C@@H](C)c3ccccc3)O[C@@H]1CO2 | -1 | x | x | x | x | x
O=C(c1cc(-c2ccco2)nc2ccccc12)N1CCCC(C(F)(F)F)C1 (stereo unspecified) | x | -2 | 102* | 2 | + | +
O=C(O)C[C@H]1C[C@@H]2c3cc(NC(=O)NC4CCCC4)ccc3O[C@@H]2[C@H](CO)O1 | -1 | x | x | x | x | x
COc1cc2cc(C(=O)N(C)C3CCS(=O)(=O)C3)[nH]c2cc1OC (stereo unspecified) | -1 | i | 31* | 19 | 7 | -2
CCN(CC)CCCNC(=O)CCC(=O)Nc1ccc2nc(N3CCCCC3)cc(C)c2c1 | x | -1 | 108* | 7 | 87* | 95*
COc1ccc(-c2[nH]c(-c3cccc(OC)c3)nc2SCC(=O)NC2CCCC2)cc1 | -2 | -2 | 40* | 9 | 124* | 100*
Clc1ccc(-c2cnc3cccnn23)cc1 | -1 | 0 | 51* | 7 | + | +
C=CCOCCn1[nH]c2ccccc2c1=O | 1 | i | 47* | 3 | 130* | 108*
Cc1cc2nn(-c3ccc(Cl)cc3)nc2cc1N | x | i | 41* | 7 | 111* | 97*
O=C(NCc1cccnc1)Nc1cccc(C(F)(F)F)c1 | 1 | 0 | 0 | 5 | x | x
Cc1cccc(NS(=O)(=O)Cc2ccccc2)n1 | 0 | i | 66* | 10 | 66* | 54*
N#CC1=C(O)C(c2ccccc2)n2c1nc(=O)c1ccccc12 (stereo unspecified) | x | 1 | 85* | 14 | 137* | 129*
C[C@H]1CN([C@@H](C)CO)C(=O)c2cc(C3=CCCC3)cnc2O[C@@H]1CN(C)Cc1ccc(C(=O)O)cc1 | -4 | x | x | x | x | x
COc1ccc(C2C=C(C)Nc3ncnn32)cc1 (stereo unspecified) | 13 | i | 36* | 8 | 121* | 106*
O=C(Nc1ccc(-c2nc3ncccc3o2)cc1)c1ccco1 | x | 0 | 27* | 45* | 58* | 50*
c1ccc(-c2oc3ncnc(NCCCN4CCOCC4)c3c2-c2ccccc2)cc1 | 2 | -13 | 48* | 22 | -3 | -1
N=c1c(C(=O)NCC2CCCO2)cc2c(=O)n3ccccc3nc2n1Cc1ccco1 (stereo unspecified) | 1 | 0 | 28* | 10 | + | 192*
CCn1cc(/C=C(\NC(=O)c2ccccc2OC)C(=O)N2CCOCC2)c2ccccc21 | 5 | i | -1 | 28 | x | x
CC(C)=CCOc1ccc2c(C)c(CCC(=O)N3C[C@H]4C[C@@H](C3)c3cccc(=O)n3C4)c(=O)oc2c1C | 1 | 0 | 82* | 10 | 102* | 92*
Cc1ccc(S(=O)(=O)Nc2ccc3c(c2)C(=O)N([C@H](C)CO)C[C@H](C)[C@H](CN(C)Cc2ccncc2)OCCCC[C@H](C)O3)cc1 | 0 | x | x | x | x | x
CC1(C)C=C(c2ccc(C(=O)O)s2)CC(C)(C)N1 | -3 | 0 | 1 | -1 | x | x
COC(=O)c1cc(-c2ccc(Br)cc2)c2c(=O)[nH]c(=O)n(C)c2n1 | 0 | i | 9 | 26 | x | x
O=C(Nc1ccccc1)c1ccc(-c2ccccc2)s1 | x | -1 | -1 | -9 | x | x

High-throughput results deposited in PubChem BioAssay by several laboratories.
